# Compound activity from PubChem BioAssay.
# Most compounds without a hit are left out; they make up all but 6.2% or so of the library.
# HT1080NT lethal: kills 2HG-producing HT-1080-NT fibrosarcoma cells; HT-1080-NT fibrosarcoma viability, CellTiter-Glo ATP luminescence, 48 h; Potency, µM (top dose mostly 46.1 µM), hits mostly cytotoxic; actives 1.6% (n = 360,000);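 note: NT is the 2HG producing partner of a matched IDH1 knockdown line; nearly all actives have a fitted effect of over 55% in size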
#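 Read-out is CellTiter-Glo luminescence after 10 minutes at room temperature, following 48 hours' compound treatment of HT-1080-NT cells (750 cells/well, RPMI, 5% FBS, 37 degrees C).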
# ATXN2 expr inh: inhibitors of ATXN2 expression | HEK-293 ATXN2-luciferase reporter, luminescence, 24 h | Potency, µM (doses to about 57 µM), actives largely listed as inhibitors | actives 0.72% (n = 360,000); note: nearly all actives have a fitted effect of over 55% in size
#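 ATXN2-luciferase reporter cells (luciferase flanked by upstream and downstream ATXN2 gene portions) were treated 24 h at 37 °C with compounds at up to 57 uM. SteadyGlo luminescence gave expression; GF-AFC fluorescence gave viability.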
# HT1080 IDH1KD tx: kills HT-1080 cells with IDH1 knockdown; HT-1080 IDH1 knockdown viability, ATP luminescence, 48 h; AID 686971; actives 2% (n = 360,000); Potency, µM (series often up to 46.1 µM), hits mostly cytotoxic
#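 % activity derives from luminescence (CellTiter-Glo), normalised to DMSO and no-cell wells. HT-1080-IDH1KD cells, 750/well, had 48 h compound exposure at 37 °C.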
# KB-3-1 tox: kills parental KB-3-1 adenocarcinoma cells; AID 1347075; Potency, µM (highest dose often 46.1 µM), hits mostly cytotoxic; KB-3-1 viability, CellTiter-Glo ATP luminescence, 72 h; actives 1.4% (n = 400,000); note: nearly all actives have a fitted effect of over 60% in size
#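 KB-3-1 cells, DMEM (no phenol red) + 10% FBS; compound by pin transfer, 72 h, 37 °C. Readout: CellTiter-Glo luminescence after 10 min. Data normalized, curve-fitted.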
# KB-V1 MDR tox: kills drug-selected multidrug resistant KB-V1 cells | AID 1347076 | actives 3.4% (n = 400,000) | KB-V1 MDR cells viability, CellTiter-Glo, 72 h | Potency, µM (top dose mostly 46.1 µM), usual class: cytotoxic; note: nearly all actives have a fitted effect of over 60% in size
#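 Cytotoxicity via CellTiter-Glo luminescence after 72 h compound exposure at 37 degrees C. Cells: drug-selected KB-V1 line, DMEM phenol-red free plus 10% FBS. Compounds tested at multiple concentrations; normalized data fitted to concentration-effect curves.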
# ATXN viability: viability counter-screen for ATXN expression inhibitors. Potency, µM (highest dose often 56.7 µM), hits mostly cytotoxic. S2 cells (HEK-293 line with an ATXN2-luciferase reporter) viability, CellTiter-Fluor protease fluorescence, 24 h. actives 0.49% (n = 400,000); note: nearly all actives have a fitted effect of over 40% in size
# Hits are given with their value; - = inactive; ? = inconclusive; . = not tested or not shown; ! = not active in a repeat; [ ] = another dose, or the depositor's remark. Calls come from the whole dose curve; as a rule, active = well fitted curve in the direction sought with a large enough effect; inconclusive = small, poorly fitted or top-dose-only effect, or another doubt; inactive = no such curve, though single readings can be large; an effect the other way counts as inactive or inconclusive.
SMILES,HT1080NT lethal,ATXN2 expr inh,HT1080 IDH1KD tx,KB-3-1 tox,KB-V1 MDR tox,ATXN viability
COc1ccc(OC)c(N2C(=O)CC(Cc3ccc(Cl)cc3)C2=O)c1 (centres undefined),-,-,-,-,-,-
Cn1cc(CN2CCC(C(=O)NC(c3ccc(F)cc3)c3ccc4ccccc4n3)CC2)c2ccccc21 (centres undefined),23µM,28µM,16µM,?,?,28µM
CCOc1ccc(N(CC(=O)NCc2cccc(OC)c2)S(=O)(=O)c2c(C)noc2C)cc1,-,-,-,-,7.3µM,-
O=C(c1[nH]ncc1-c1cccc(Br)c1)C1CO1 (centres undefined),26µM,-,?,?,?,?
OC(CNc1nc(C(F)(F)F)nc2ccccc12)c1ccccc1 (centres undefined),?,-,?,?,12µM,-
Nn1c(CSc2nc3ccccc3o2)nnc1CSc1nc2ccccc2o1,-,-,-,-,?,-
CCCN(CCC)C(=O)c1ccccc1C(=O)N(CCC)CCC,-,-,-,-,8.2µM,?
O=C(CSc1nnc(-c2ccccn2)n1Cc1ccco1)c1ccc(Cl)cc1,-,-,-,-,9.2µM,-
CC1(C)C(N(O)C(=O)Nc2ccc(Cl)cc2)N(c2ccc(Cl)cc2)C(=O)N1CC(=O)NN=CC=Cc1ccc([N+](=O)[O-])o1 (centres undefined),.,34µM,.,.,.,.
Clc1cccc[n+]1CCCCCC[n+]1ccccc1Cl,.,.,.,-,-,.
C[N+]1(CC(=O)c2ccc3c(c2)CCCC3)CCOCC1,.,.,.,?,-,.
Cc1ccc(C)c2c(/C=C/c3ccc(N(C)C)cc3)ccnc12,.,.,.,?,-,.
COc1cc2c(cc1OC)C(c1ccc(F)cc1)N(c1ccc(F)cc1)C(=O)C2 (centres undefined),.,-,.,-,-,-
COc1cc(Nc2ncc3c(n2)CCN(Cc2cccc(C)c2)C3)cc(OC)c1,.,-,.,?,?,?
Cc1nc(C)c2c(=O)cc(-c3ccccc3)[nH]c2n1,10µM,-,8.91µM,7.08µM,3.16µM,-
O=C(Nc1cccc(-c2csc(Nc3ccc(Cl)cc3)n2)c1)c1ccccc1,?,?,?,-,-,16µM
CC(=O)N1CCN(c2ccc(OCc3nn(C)c(C)c3-c3cccc4c(CCCOc5cc(C)c(Cl)c(C)c5)c(C(=O)O)n(Cc5cccnc5)c34)cc2)CC1,.,-,.,.,.,.
COc1cc([N+](=O)[O-])cc(/C=N/NC(=O)c2cc(C)nc3ccccc23)c1O,?,.,13µM,?,-,-
CC(=O)c1ccc(NS(=O)(=O)c2cc3c(cc2C)N(C)CCO3)cc1,?,-,16µM,-,-,-
O=S(=O)(Nc1cccc(-c2ccc(N3CCOCC3)nn2)c1)c1ccc(F)cc1F,.,-,.,-,-,-
CC(=O)Nc1c(O)cc(Br)c2nonc12,.,.,.,-,?,.
COC(=O)/C(=N/Nc1ccc(C)cc1)N1CCCc2ccccc21,-,-,-,-,?,-
Cc1cc(NC(=O)CCNS(=O)(=O)c2ccc3c(c2)CCCC(=O)N3)ccc1Br,.,-,.,-,-,-
COc1ccc(-c2csc3ncnc(N4CCN(CCO)CC4)c23)cc1,-,-,-,-,-,-
CCOC(=O)Oc1ccc(CCNC(=O)[C@H](CCSC)NC(C)=O)cc1OC(=O)OCC,.,-,.,.,.,-
SMILES,HT1080NT lethal,ATXN2 expr inh,HT1080 IDH1KD tx,KB-3-1 tox,KB-V1 MDR tox,ATXN viability
Cc1ccc(S(=O)(=O)Nc2cccc(C(=O)NCC(c3ccc(F)cc3)N3CCOCC3)c2)cc1 (centres undefined),-,-,-,-,?,-
COc1ccc(-c2sc3cc(OC)c(OC)cc3c2C#CCCO)cc1,?,-,?,-,-,?
Cc1ccc(Cc2c(-c3ccco3)nc3ccc(C)cn23)cc1,-,-,-,-,-,?
COc1ccc(N(CC(=O)NCc2cccc(OC)c2)S(=O)(=O)c2c(C)noc2C)cc1,-,-,-,-,13µM,-
COc1cc([C@@H]2C[C@H]3CN(c4ccccc4)C(=O)[C@]34CCCN24)cc(OC)c1OC,-,.,-,?,-,?
CCn1c(=O)n(CCc2ccccc2)c(=O)c2c3c(sc21)CCCC3,-[9.24 µM],-,-,-,-,-
Cc1ccc(NC(=O)CN(C)C(=O)c2ccc3[nH]c4c(c3c2)CC(C)CC4)cc1 (centres undefined),-,-,-,?,14.6µM,-
COc1cc(-c2nnc(NC(=O)CCS(=O)(=O)c3ccccc3)o2)cc(OC)c1OC,21µM,-,?,-,-,?
CCn1cc(C(=O)N2CCN(c3ccccc3)CC2)c(=O)c2cc(S(=O)(=O)N3CCCC3)ccc21,.,-,.,-,-,-
COc1cc(CN2C(=O)CC[C@@H]3CN(Cc4ccccn4)CC[C@@H]32)cc(OC)c1OC,.,.,.,.,.,-
CC(C)c1ccc(C2NC(=O)NC3=C2CCc2ccccc23)cc1 (centres undefined),-,-,-,15µM,18µM,-
CCOC(=O)[C@]12CCCC=C1N(Cc1ccc(Cl)cc1Cl)C(=O)[C@H](CC(=O)NCCc1ccccc1OC)C2,?,-,?,?,?,?
CCc1ccc(NC(=O)Cn2cnc3nc4c(cc3c2=O)CCCC4)cc1,.,-,.,-,-,-
Fc1ccc(C(c2ccc(F)cc2)N2CCN(CC=Cc3ccccc3)CC2)cc1,.,-,.,.,.,.
CC(=O)c1ccc(-c2ccc3c4c(ccc3c2)OC(CNC(=O)C(C)N2CCOCC2)C4)s1 (centres undefined),.,.,.,.,.,-
O=C(Nc1ccc(F)cc1F)c1cccc(C(=O)Nc2ccc(F)cc2F)n1,-,2.5µM,-,.,.,4.5µM
CCOC(=O)c1ccc(-n2c(O)c(/C=N/NC(=O)C3COc4ccccc4O3)c3ccccc3c2=O)cc1 (centres undefined),-,-,-,-,16µM,-
O=C(Nc1ccc2c(c1)CCC2)c1ccc(F)c(S(=O)(=O)N2CCOCC2)c1,-,-,-,?,3.26µM,-
COc1ccccc1-c1c(C#N)c(N)nc2c1CCc1ccccc1-2,15µM,-,16µM,13µM,16µM,-
COc1ccc(C2=NOC(C(=O)NCc3ccc(F)cc3)C2)cc1OC (centres undefined),1.3µM,-,1.1µM,-,0.52µM,?
COc1ccc(CCCNC(=O)C2Cc3c(-c4cccc(NC(C)=O)c4)ccnc3O2)cc1 (centres undefined),?,?,?,6.5µM,?,-
Cc1ccc2oc(=O)n(CCNC(=O)Nc3ccccc3Cl)c2c1,.,-,.,-,-,-
CCOC(=O)C1=C(C)N=c2s/c(=C/c3ccc(OCC(=O)O)cc3)c(=O)n2C1c1cc(OC)c(OC)c(OC)c1 (centres undefined),-,-,-,-,-,?
Cc1cc(NC(=O)CSc2nc3sc4c(c3c(=O)n2C)CCCC4)no1,-,?,-,-,-,-
Cc1ccccc1-c1nc(CN2CCC(C(=O)NCCCN3CCOCC3)CC2)c(C)o1,10µM,-,-,-,-,-
COc1ccccc1CCC(=O)Nc1ccc2c(c1)c(=O)n(C)n2Cc1ccc(F)cc1,3.3µM,-,5.8µM,8.2µM,?,-
COc1ccc(C(=O)NCCn2cc(SCC(=O)Nc3ccccc3)c3ccccc32)cc1OC,.,-,.,-,-,?
